The experiment can be described thus: chemical genetic growth profiling, strain panel (AID 1159580).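 Further: tested at 20 µM; growth read once vehicle control cultures reached saturation at 30 °C; 1 = growth at the plate median or of vehicle wells; lower values mean less growth of the strain.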 The settings on record: S. cerevisiae deletion strains, growth OD.

The record followed here is PubChem BioAssay AID1159580 (chemical genetic matrix, 2015).

The whole screen tested about 5,500 compounds, of which about 2,000 (36%) were called active. Inconclusive results (about 18%) are left out. The list shows a part of the results. Unmarked numbers belong to inactive results. No stated cut-off is given here; in the data, active means normalized growth mostly below about 0.91 (no sharp cut-off); inconclusive means no clear call, values can overlap the other calls; inactive means mostly above about 0.92.

On to `CCCCCCCCCCCCCCCC(=O)OC(CC(=O)O)C[N+](C)(C)C` (stereo unspecified), for which the normalized growth reads like this: (locus YAL040C, strain CLN3, active compounds read low) 1.07; (locus YCL061C, strain MRC1 (second series), active compounds read low) 0.492 (active); (locus YDR150W, strain NUM1, active compounds read low) 0.56 (active); (locus YDR363W, strain ESC2, active compounds read low) 0.784 (active); (locus YER002W, strain NOP16, active compounds read low) 0.424 (active); (locus YGR229C, strain SMI1, active compounds read low) 0.0686 (active). Further, the normalized growth is, setting by setting: (locus YJR075W, strain HOC1, active compounds read low) 0.724 (active); (locus YMR263W, strain SAP30, active compounds read low) 0.584 (active); (locus YNL153C, strain GIM3, active compounds read low) 0.0876 (active); (locus YNL175C, strain NOP13, active compounds read low) 0.0754 (active); (locus YNL197C, strain WHI3, active compounds read low) 0.0681 (active); (locus YNL224C, strain SQS1, active compounds read low) 0.0761 (active). In addition, the normalized growth is 0.354 (active) (locus YNL322C, strain KRE1, active compounds read low); 0.0749 (active) (locus YOR083W, strain WHI5 (second series), active compounds read low); 0.383 (active) (locus YPL055C, strain LGE1, active compounds read low); 0.976 (locus YPL241C, strain CIN2, active compounds read low).
